Results: ChEMBL document CHEMBL1961873, “Compounds: GSK PKIS; Assays: Nanosyn kinase panel” (2012)

Key:
[1] = target: Tyrosine-protein kinase Fyn (Homo sapiens) (UniProt P06241); settings: at 1 µM
[2] = target: Tyrosine-protein kinase HCK (Homo sapiens) (UniProt P08631); settings: at 0.1 µM
[3] = target: Tyrosine-protein kinase HCK (Homo sapiens) (UniProt P08631); settings: at 1 µM
[4] = target: Insulin-like growth factor 1 receptor (Homo sapiens) (UniProt P08069); settings: at 0.1 µM
[5] = target: Insulin-like growth factor 1 receptor (Homo sapiens) (UniProt P08069); settings: at 1 µM
[6] = target: Insulin receptor (Homo sapiens) (UniProt P06213); settings: at 0.1 µM
Insulin receptor (Homo sapiens), sequence (P06213 28-758 limits assumed): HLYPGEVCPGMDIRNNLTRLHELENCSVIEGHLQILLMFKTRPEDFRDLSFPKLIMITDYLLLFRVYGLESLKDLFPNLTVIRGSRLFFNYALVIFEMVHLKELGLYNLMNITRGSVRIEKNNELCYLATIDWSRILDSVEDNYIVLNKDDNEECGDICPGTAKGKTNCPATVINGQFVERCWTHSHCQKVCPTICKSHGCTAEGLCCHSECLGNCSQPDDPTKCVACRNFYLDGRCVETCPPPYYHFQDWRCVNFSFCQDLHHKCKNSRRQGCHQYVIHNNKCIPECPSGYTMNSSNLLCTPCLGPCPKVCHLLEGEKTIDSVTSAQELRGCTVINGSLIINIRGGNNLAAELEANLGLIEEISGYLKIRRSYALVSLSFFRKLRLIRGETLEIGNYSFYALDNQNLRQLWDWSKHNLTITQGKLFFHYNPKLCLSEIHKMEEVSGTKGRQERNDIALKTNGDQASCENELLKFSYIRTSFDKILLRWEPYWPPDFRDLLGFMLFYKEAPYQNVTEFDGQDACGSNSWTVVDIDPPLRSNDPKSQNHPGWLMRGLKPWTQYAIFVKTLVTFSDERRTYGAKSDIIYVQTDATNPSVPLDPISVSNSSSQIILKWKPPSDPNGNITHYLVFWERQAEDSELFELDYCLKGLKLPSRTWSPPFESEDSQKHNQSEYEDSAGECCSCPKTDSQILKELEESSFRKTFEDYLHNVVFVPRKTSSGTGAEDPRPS
Insulin receptor (Homo sapiens), sequence (P06213 763-1382 limits assumed): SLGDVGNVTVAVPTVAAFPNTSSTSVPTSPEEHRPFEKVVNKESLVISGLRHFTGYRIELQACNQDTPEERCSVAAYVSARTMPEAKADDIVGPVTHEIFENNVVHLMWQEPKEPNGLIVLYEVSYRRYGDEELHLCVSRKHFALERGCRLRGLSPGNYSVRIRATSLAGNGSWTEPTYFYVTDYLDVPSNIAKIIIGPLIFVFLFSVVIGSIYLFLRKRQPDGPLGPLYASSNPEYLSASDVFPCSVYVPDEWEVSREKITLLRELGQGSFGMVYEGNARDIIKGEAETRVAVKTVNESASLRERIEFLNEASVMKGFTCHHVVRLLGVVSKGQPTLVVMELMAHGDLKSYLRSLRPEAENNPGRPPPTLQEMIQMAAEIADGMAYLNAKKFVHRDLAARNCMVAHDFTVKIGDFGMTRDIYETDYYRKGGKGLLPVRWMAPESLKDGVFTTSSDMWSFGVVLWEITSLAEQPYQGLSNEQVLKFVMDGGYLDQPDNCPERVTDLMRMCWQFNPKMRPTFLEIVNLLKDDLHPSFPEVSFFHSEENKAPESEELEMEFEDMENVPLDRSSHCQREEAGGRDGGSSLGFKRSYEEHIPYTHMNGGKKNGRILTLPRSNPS

[7] = target: Insulin receptor (Homo sapiens) (UniProt P06213); settings: at 1 µM
[8] = target: Insulin receptor-related protein (Homo sapiens) (UniProt P14616); settings: at 0.1 µM
[9] = target: Insulin receptor-related protein (Homo sapiens) (UniProt P14616); settings: at 1 µM
[10] = target: T1, Tyrosine-protein kinase ITK/TSK (Homo sapiens) (UniProt Q08881); settings: at 0.1 µM
T1 sequence (whole entry): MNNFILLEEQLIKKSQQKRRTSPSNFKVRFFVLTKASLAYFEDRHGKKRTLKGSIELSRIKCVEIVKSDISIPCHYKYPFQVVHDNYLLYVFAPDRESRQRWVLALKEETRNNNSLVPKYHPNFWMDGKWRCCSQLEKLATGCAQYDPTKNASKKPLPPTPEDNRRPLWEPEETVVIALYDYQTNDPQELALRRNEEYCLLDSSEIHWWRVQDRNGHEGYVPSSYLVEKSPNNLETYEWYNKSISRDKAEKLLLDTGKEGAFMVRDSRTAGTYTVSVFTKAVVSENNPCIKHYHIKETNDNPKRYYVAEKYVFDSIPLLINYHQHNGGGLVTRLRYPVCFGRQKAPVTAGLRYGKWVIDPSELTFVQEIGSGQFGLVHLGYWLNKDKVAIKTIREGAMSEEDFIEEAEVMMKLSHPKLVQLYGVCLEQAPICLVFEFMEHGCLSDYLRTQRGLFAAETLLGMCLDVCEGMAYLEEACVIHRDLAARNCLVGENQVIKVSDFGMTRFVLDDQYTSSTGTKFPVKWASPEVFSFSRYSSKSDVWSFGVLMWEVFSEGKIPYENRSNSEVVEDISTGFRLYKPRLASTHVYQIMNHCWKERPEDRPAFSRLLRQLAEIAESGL

[11] = target: T1, Tyrosine-protein kinase ITK/TSK (Homo sapiens); settings: at 1 µM
[12] = target: Tyrosine-protein kinase JAK1 (Homo sapiens) (UniProt P23458); settings: at 0.1 µM
Tyrosine-protein kinase JAK1 (Homo sapiens), sequence (P23458 whole entry): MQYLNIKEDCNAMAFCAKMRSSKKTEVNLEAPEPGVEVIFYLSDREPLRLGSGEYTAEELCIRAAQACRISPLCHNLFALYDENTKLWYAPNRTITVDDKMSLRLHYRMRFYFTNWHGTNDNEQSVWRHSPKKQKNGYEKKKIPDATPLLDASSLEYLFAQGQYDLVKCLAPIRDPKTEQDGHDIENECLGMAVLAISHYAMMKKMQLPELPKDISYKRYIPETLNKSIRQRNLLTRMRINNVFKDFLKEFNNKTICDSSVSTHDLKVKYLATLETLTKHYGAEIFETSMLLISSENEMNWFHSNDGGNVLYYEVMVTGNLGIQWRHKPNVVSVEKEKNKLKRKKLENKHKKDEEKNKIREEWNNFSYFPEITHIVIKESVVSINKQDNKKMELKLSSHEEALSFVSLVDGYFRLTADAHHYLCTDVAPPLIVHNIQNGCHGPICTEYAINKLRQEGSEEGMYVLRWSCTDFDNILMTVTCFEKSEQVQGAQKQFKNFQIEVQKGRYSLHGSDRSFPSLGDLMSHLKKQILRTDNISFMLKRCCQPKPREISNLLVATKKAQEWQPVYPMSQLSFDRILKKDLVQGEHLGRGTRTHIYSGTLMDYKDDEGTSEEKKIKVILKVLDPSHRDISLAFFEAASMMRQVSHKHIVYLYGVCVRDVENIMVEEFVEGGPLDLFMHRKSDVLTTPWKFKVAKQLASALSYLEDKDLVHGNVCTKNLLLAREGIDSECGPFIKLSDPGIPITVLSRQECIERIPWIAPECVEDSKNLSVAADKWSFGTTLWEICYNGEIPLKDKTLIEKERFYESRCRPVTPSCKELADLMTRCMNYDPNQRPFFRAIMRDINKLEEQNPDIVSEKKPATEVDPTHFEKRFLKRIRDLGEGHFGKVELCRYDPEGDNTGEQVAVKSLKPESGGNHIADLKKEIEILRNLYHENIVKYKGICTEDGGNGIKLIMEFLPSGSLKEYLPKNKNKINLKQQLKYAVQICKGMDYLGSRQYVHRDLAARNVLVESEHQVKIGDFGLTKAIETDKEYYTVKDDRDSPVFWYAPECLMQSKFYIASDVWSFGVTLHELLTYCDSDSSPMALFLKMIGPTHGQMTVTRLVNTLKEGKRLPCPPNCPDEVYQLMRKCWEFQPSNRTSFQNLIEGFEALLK

[13] = target: Tyrosine-protein kinase JAK1 (Homo sapiens) (UniProt P23458); settings: at 1 µM
[14] = target: Tyrosine-protein kinase JAK2 (Homo sapiens) (UniProt O60674); settings: at 0.1 µM
[15] = target: Tyrosine-protein kinase JAK2 (Homo sapiens) (UniProt O60674); settings: at 1 µM
[16] = target: T2, Tyrosine-protein kinase JAK3 (Homo sapiens) (UniProt P52333); settings: at 0.1 µM
T2 sequence (whole entry): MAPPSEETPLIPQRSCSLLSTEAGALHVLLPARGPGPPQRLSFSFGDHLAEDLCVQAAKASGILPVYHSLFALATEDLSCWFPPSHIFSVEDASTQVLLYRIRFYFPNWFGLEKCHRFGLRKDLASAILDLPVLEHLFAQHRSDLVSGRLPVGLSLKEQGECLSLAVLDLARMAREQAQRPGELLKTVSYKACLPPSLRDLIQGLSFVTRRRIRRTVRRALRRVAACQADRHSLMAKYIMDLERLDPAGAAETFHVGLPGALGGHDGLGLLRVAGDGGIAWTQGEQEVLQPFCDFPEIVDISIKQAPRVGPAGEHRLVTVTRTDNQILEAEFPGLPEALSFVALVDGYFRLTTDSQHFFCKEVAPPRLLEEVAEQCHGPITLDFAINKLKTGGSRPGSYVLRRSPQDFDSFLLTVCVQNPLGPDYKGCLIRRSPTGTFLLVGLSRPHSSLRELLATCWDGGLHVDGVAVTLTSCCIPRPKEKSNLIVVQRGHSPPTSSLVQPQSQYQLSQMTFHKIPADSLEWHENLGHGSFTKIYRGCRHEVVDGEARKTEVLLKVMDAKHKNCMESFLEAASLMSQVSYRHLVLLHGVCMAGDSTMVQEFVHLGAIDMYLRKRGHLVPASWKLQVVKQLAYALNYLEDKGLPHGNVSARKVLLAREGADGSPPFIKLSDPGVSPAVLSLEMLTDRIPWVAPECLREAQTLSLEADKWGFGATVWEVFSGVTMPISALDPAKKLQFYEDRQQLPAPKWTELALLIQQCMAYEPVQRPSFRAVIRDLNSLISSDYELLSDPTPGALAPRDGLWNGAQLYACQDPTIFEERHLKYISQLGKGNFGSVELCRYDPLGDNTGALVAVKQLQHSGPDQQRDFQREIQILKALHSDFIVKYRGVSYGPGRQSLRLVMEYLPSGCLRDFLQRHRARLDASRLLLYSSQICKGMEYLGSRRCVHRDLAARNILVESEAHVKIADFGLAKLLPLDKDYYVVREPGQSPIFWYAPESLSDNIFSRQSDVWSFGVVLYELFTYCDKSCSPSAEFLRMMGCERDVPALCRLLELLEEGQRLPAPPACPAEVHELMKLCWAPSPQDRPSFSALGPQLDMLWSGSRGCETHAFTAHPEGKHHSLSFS

[17] = target: T2, Tyrosine-protein kinase JAK3 (Homo sapiens); settings: at 1 µM
[18] = target: Vascular endothelial growth factor receptor 2 (Homo sapiens) (UniProt P35968); settings: at 0.1 µM
[19] = target: Vascular endothelial growth factor receptor 2 (Homo sapiens) (UniProt P35968); settings: at 1 µM
[20] = target: Mast/stem cell growth factor receptor Kit (Homo sapiens) (UniProt P10721); settings: at 0.1 µM;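 further: values are mean inhibition of KIT, from the GSK PKIS dataset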
Mast/stem cell growth factor receptor Kit (Homo sapiens), sequence (P10721 whole entry): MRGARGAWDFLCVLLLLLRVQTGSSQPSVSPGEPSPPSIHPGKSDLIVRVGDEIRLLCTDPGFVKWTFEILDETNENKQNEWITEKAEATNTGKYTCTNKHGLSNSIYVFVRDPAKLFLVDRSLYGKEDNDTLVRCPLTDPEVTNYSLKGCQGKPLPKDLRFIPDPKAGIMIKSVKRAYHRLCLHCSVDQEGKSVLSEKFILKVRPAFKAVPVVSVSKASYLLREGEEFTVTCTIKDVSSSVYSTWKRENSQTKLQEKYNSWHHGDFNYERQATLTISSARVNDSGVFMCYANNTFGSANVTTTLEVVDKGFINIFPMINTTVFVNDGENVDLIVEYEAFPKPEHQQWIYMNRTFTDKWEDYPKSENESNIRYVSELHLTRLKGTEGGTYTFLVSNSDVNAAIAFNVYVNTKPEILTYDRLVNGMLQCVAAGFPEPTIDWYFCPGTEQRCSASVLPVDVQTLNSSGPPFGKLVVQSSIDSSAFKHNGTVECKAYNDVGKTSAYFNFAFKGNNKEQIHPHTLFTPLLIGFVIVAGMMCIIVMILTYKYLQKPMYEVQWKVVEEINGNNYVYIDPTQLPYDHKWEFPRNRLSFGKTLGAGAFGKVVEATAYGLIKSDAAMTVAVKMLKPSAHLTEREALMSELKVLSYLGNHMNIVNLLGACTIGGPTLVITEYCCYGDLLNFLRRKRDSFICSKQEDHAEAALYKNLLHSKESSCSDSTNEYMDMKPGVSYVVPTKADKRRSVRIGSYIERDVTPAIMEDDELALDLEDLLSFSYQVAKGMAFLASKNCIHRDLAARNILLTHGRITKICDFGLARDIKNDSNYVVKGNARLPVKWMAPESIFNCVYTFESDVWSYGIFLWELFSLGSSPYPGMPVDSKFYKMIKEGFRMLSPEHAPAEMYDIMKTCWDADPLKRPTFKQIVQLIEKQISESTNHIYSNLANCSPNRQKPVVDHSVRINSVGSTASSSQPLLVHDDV

Insulin-like growth factor 1 receptor (Homo sapiens), sequence (P08069 31-736 limits assumed): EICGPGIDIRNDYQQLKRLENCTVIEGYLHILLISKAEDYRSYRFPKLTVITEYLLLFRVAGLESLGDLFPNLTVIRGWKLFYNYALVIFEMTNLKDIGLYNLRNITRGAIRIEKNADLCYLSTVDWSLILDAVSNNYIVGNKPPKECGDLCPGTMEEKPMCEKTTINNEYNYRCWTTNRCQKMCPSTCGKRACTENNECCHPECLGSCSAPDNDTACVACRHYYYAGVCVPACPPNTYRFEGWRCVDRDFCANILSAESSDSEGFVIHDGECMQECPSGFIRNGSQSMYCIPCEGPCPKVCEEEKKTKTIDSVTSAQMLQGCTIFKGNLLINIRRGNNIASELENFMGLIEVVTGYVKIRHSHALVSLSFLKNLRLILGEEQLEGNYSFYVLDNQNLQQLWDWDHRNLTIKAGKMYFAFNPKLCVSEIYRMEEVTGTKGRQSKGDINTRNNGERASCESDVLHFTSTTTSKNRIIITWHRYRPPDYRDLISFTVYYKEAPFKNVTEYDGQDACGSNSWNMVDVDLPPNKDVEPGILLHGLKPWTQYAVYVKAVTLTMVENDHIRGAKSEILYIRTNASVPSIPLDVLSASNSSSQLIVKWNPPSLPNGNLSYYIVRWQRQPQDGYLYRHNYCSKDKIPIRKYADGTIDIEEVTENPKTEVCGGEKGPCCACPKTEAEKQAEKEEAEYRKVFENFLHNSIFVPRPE
Insulin-like growth factor 1 receptor (Homo sapiens), sequence (P08069 741-1367 limits assumed): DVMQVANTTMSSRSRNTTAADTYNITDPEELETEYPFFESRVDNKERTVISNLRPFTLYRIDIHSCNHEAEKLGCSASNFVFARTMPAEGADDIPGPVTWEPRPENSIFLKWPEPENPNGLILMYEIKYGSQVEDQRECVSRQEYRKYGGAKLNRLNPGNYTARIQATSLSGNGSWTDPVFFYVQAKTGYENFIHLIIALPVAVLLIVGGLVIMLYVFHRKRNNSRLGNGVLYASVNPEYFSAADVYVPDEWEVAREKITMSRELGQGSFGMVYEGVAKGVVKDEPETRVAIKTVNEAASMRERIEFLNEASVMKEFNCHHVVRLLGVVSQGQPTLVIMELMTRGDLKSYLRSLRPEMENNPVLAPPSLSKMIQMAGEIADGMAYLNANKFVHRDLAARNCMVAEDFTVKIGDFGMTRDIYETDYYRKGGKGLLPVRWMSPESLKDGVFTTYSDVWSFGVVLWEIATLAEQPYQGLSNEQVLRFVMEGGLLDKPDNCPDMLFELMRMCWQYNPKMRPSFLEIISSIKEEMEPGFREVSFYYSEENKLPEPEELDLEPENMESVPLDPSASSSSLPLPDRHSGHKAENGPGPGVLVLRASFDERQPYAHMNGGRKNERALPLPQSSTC

SMILES | inhibition [1] | inhibition [2] | inhibition [3] | inhibition [4] | inhibition [5] | inhibition [6] | inhibition [7] | inhibition [8] | inhibition [9] | inhibition [10] | inhibition [11] | inhibition [12] | inhibition [13] | inhibition [14] | inhibition [15] | inhibition [16] | inhibition [17] | inhibition [18] | inhibition [19] | inhibition [20]
Cc1ccc(NC(=O)CC2CC2)cc1-c1ccc(C(=O)NCC2CC2)cc1 | 5.9% | 9% | 10.3% | 1.36% | 2.09% | 2.71% | 5.25% | 2.99% | 3.28% | 1.08% | 1.47% | 1.27% | 6.97% | 1.47% | 5.47% | -0.78% | 2.17% | 9.88% | 12.3% | 3.18%
CCS(=O)(=O)c1ccc(OC)c(Nc2nccc(N(C)c3ccc4c(C)n[nH]c4c3)n2)c1 | 65% | 39.5% | 72.1% | 12.5% | 12.5% | 3.36% | 4.35% | 1.12% | 4.55% | 0.31% | 1.96% | 3.52% | 5.13% | 1.45% | -0.31% | -1.93% | -1.6% | 78.7% | 76.8% | 44.2%
OCc1ccc(-c2nc(-c3ccccn3)c(-c3ccc4c(c3)OCO4)[nH]2)cc1 | 5.01% | 9.2% | 9.7% | 1.56% | 4.7% | 3.33% | 2.79% | 4.43% | 1.6% | 1.59% | 2.5% | 3.55% | 3.24% | 2.17% | 3.4% | -1.9% | 0.74% | 7.67% | 6.53% | 13.1%
CCCN1CCCC(c2ccc(Nc3nc(Nc4cc(F)ccc4C(N)=O)c4cc[nH]c4n3)c(OC)c2)C1 (stereo not drawn) | 16.1% | 7.06% | 11.9% | 93% | 94.8% | 98.9% | 96.2% | 93.7% | 97% | 2.35% | 6% | -0.47% | -0.81% | 1.82% | 2.51% | -1.48% | -3.27% | 7.45% | 16.6% | 8.98%
Cc1nc(-c2ccccc2)n2nc(NCCCN3CCOCC3)ncc12 | 4.98% | 3.98% | 4.67% | 3.15% | 1.6% | 0.32% | 2.69% | -0.73% | 1.44% | 0.99% | 1.89% | 3.7% | 4.63% | 0.5% | 1.89% | -2.38% | 0.04% | 2.59% | 5.25% | 3.52%
CCS(=O)(=O)c1ccc(OC)c(Nc2ncc(-c3cccc(OC)c3)o2)c1 | 76.5% | 21.1% | 67.2% | 2.1% | 4.95% | 0.3% | 5.78% | 3.08% | 3.36% | 1.61% | 5.9% | -0.79% | -4.39% | 0.87% | 1.58% | -1.19% | 5.85% | 48.4% | 73.2% | 73.4%
CN(C)CCCn1c(-c2nonc2N)nc2cnccc21 | 1.87% | 5.43% | 6.49% | 10.2% | 9.74% | 7.05% | 4.75% | 2.59% | 4.16% | 1.43% | 0.92% | 4.69% | 6.17% | 1.25% | 0.79% | -1.68% | -0.27% | 4.41% | 8.24% | 2.22%
NS(=O)(=O)c1cccc(Nc2cc(-c3ccc(F)cc3)n[nH]2)c1 | 5.32% | 3.23% | 7.76% | 0.35% | 1.22% | 0.86% | 1.03% | 1.9% | 2.3% | 1.67% | 6.64% | 3.56% | 10.4% | 0.36% | 1.81% | -1.55% | 1.11% | 5.37% | 15.3% | 34.5%
COC(=O)c1ccc2c(c1)C(=Cc1cc(Br)c(O)c(Br)c1)C(=O)N2 | 22.5% | 5.59% | 18.3% | 3.29% | 2.72% | 3.96% | 3.99% | 1.56% | 1.64% | 2.44% | 3% | 3.26% | 12.2% | 1.7% | 6.21% | 1.39% | 7.25% | 3.9% | 24.5% | 3.84%
NS(=O)(=O)c1ccc(-c2cc3ccncc3cc2OCc2ccccc2)cc1 | 3.52% | 4.9% | 6.46% | 1.47% | 2.17% | 4.34% | 5.38% | 2.36% | 2.61% | 0.77% | 0.35% | 3.02% | 10% | 1.43% | 3.23% | -0.75% | -1.27% | 4.82% | 8.11% | 4.01%
COC(=O)Nc1nc2cc(Oc3ccc(NC(=O)Nc4cccc(Br)c4)cc3)ccc2[nH]1 | 9.52% | 6.2% | 6.79% | 3.08% | 2.4% | 1.48% | 5.63% | 1.82% | -1.05% | 1.01% | 1.87% | 5.36% | 11.8% | 1.09% | 3.06% | -0.45% | 1.27% |  |  | 84.5%
CN(C)C(=O)O[C@@H]1CN[C@@H](C#Cc2cc3ncnc(Nc4ccc(OCc5cccc(F)c5)c(Cl)c4)c3s2)C1 | 3.53% | 1.53% | 4.13% | -0.74% | 0% | 0.78% | 1.75% | -1.28% | 0.29% | 0.62% | 0.1% | 1.28% | 0.05% | 0.23% | -0.45% | 0.14% | 2.09% | 0.75% | 3.31% | -1.17%
COc1ccc(-c2nn3ncccc3c2-c2ccnc(Nc3cccc(C(F)(F)F)c3)n2)cc1 | 7.59% | 4.3% | 8.02% | -1.5% | 0.2% | 0.4% | 2.59% | 1.52% | 1.54% | 0.45% | 1.39% | 2.27% | 3.13% | 0.53% | 0.47% | -3.85% | -0.01% | 3.64% | 11.1% | 3.46%
C[C@@H](Oc1cc(-n2cnc3ccc(OCC4CCN(C)CC4)cc32)sc1C(N)=O)c1ccccc1C(F)(F)F | 12.6% | 3.31% | 32.6% | -4.89% | -1.61% | -0.09% | 1.24% | -3.02% | -2.86% | -1.81% | 0.89% | -1.08% | -2.39% | -0.93% | 2.51% | -0.8% | 30.1% | 2.65% | 34.4% | -0.76%
